Hit rate of the full screen: of about 16,000 compounds, about 5,700 (36%) were called active. About 24% were inconclusive and are not listed. Some of the results follow. Values without a mark were called inactive. Calls follow the shape of the dose curve; as a rule, active = well fitted curve in the direction sought with a large enough effect; inconclusive = small, poorly fitted or top-dose-only effect, or effect the other way; inactive = no such curve, though single readings can be large or run the other way.
Molecular target: Cytochrome P450 1A2 (Homo sapiens) (UniProt P05177)
Assay: Cytochrome panel assay with activity outcomes
Conditions: recombinant CYP, pro-luciferin dealkylation, luminescence, p450-cyp1a2; series mostly up to 57.1 µM; activity, negative = inhibition: at the top concentration
% is scaled to controls: 0 for no effect and ±100 for the full control effect.

Sequence of Cytochrome P450 1A2 (Homo sapiens) (P05177 whole entry, looked up): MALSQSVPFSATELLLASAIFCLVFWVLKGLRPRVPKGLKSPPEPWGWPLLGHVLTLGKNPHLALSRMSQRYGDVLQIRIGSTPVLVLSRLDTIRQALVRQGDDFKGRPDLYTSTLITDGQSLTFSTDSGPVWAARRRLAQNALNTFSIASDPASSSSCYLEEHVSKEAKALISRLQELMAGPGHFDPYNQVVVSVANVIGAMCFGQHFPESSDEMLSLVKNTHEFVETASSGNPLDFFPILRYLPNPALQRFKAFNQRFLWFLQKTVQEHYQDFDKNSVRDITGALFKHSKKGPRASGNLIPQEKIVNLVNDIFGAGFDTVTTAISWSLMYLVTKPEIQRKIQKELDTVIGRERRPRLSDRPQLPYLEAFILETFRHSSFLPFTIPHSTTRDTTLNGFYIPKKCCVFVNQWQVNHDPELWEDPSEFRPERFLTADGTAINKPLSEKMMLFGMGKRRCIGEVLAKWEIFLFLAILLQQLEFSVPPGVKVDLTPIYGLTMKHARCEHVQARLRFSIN

Row | SMILES | activity, negative = inhibition | AC50
1 | O=C(c1ccncc1)N1CCC2(CCN(Cc3ccncc3)CC2)CC1 | -7.78% | –
2 | CC1=C(C(N)=O)C(c2ccccc2)n2nc(-c3ccncc3)nc2N1 (stereo not drawn) | – | 14100 nM (active)
3 | N#C/C(=C\c1ccc(O)c(O)c1)C(=O)Nc1ccccc1 | – | 501 nM (active)
4 | CSc1nc(Sc2cccc(Cl)c2)c2ccccc2n1 | – | 355 nM (active)
5 | CSc1nc(N)nc(-c2cccs2)c1C#N | – | 2000 nM (active)
6 | CC(C)C(NC(=O)C1CCCCC1)C(=O)NC1CCN(Cc2ccccc2)CC1 (stereo not drawn) | -3.86% | –
7 | FC(F)(F)c1ccccc1-c1ccc2ncnc(NCc3cccnc3)c2c1 | – | 1000 nM (active)
8 | N#C/C(=C\c1ccc(O)c(O)c1)C(N)=O | – | 39800 nM (active)
9 | Cc1cc(C(=O)NNCc2ccccc2)no1 | – | 12600 nM (active)
10 | Cn1c(=O)c(-c2cccs2)nc2cncnc21 | – | 1260 nM (active)
11 | O=C(NCc1ccccc1)c1onc(CSc2ccc(F)cc2)c1C(=O)NCCCN1CCOCC1 | -21.4% | –
12 | COc1cccc(CNC(=O)C2CCN(S(=O)(=O)N3CCCCC3)CC2)c1 | -8.64% | –
13 | Cc1cc(C)cc(C(=N)c2ccccc2Cc2cccc3ccccc23)c1 | -5.4% [at 2.29 µM] | –
14 | C=CCc1cccc2cc(C(=O)N(CC)CC)c(=O)oc12 | – | 1410 nM (active)
15 | CCOC(=O)Cn1c(=O)oc2cc(S(=O)(=O)NCCc3ccc(OCC)c(OCC)c3)ccc21 | – | 12600 nM (active)
16 | O=C(Cn1c(SCC(=O)N2CCc3ccccc3C2)nc2ccccc21)NC1CCCC1 | -25.7% | –
17 | CC12CCC(C(=O)Nc3ccccc3Br)(C/C1=N\O)C2(C)C (stereo not drawn) | -3.81% | –
18 | CCCN(C(=O)Cc1nc(N)n[nH]1)C1(C(=O)Nc2ccccc2C)CCCCC1 | -8.95% | –
19 | CCCCN(CC)Cc1ccc(CNC(=O)Nc2ccc(OC)cc2OC)o1 | -6.55% | –
20 | COCC(=O)N1CCC2(CC1)CN(C(=O)Nc1cccc(C#N)c1)C2 | 2.75% | –
21 | Nc1nc(-c2ccccc2)c(-c2ccccc2)c(-c2nc(N)nc(-c3ccccc3)c2-c2ccccc2)n1 | -4.5% [at 11.4 µM] | –

Row | SMILES | activity, negative = inhibition | AC50
22 | Cc1ccc(S(=O)(=O)NC(=O)Nc2ncn[nH]2)cc1 | -21.4% [at 2.29 µM] | –
23 | COC(=O)N1CCC2(CCN(C(=O)Nc3ccccc3)CC2)CC1 | -5.21% | –
24 | Cn1nc(-c2ccc(N3CCOCC3)c(NS(=O)(=O)c3ccc(Cl)cc3)c2)c2ccccc2c1=O | -9.5% | –
25 | Cc1ccc(CNC(=O)C2(NC(=O)Nc3ccc(C)cc3)CCCCC2)cc1 | 6.22% | –
26 | c1ccc(CNc2ccnc(-c3ccoc3)n2)cc1 | – | 2510 nM (active)
27 | NC[C@H](O)C1CCCCCCC1 | -18.7% | –
28 | CS(=O)(=O)Nc1cccc(-c2nc(N3CCOCC3)c3ccccc3n2)c1 | – | 5010 nM (active)
29 | CC(C)N1CCN(c2ccncc2S(=O)(=O)N2CCCCC2)CC1 | -16.9% [at 2.29 µM] | –
30 | Clc1ccc(COn2c(-c3ccccc3)nc3ccccc32)cc1 | – | 1580 nM (active)
31 | CC(C)Nc1nc(Oc2ccc(Cl)cc2)cc(C(F)(F)F)n1 | – | 2000 nM (active)
32 | CCN1CCN(C(=O)N[C@H](C(=O)N[C@@H]2C(=O)N3C(C(=O)O)=C(CSc4nnnn4C)CS[C@@H]23)c2ccc(O)cc2)C(=O)C1=O | -9.57% [at 25.6 µM] | –
33 | C/C(=N\N=C(c1ccccc1)c1ccccc1)c1cccs1 | – | 1410 nM (active)
34 | COc1ccc2c(=O)cc(-c3ccncc3)oc2c1OC | – | 1580 nM (active)
35 | CO[C@@H]1COC(=O)[C@H](C)NC(=O)[C@@H](C)COC(=O)CCC[C@H]1C | -10.3% [at 11.4 µM] | –
36 | NCCS(=O)O | -5.92% | –
37 | OC(COCC1COc2ccccc2O1)CN1CCN(c2ccccc2F)CC1 (stereo not drawn) | -22.8% | –
38 | O=C(O)[C@@H](O)c1ccc(F)cc1 | -12.3% [at 11.4 µM] | –
39 | COc1ccc(Oc2ncc3nc(-c4ccc(Cl)cc4)c(=O)n(C)c3n2)cc1 | – | 631 nM (active)
40 | Cc1ccc2cc(C(=O)O)c(C)nc2c1 | -6.36% | –
41 | COc1cccc(-c2ccc3ncnc(NC4CC4)c3c2)c1 | – | 200 nM (active)
42 | COc1ccc(O[C@H]2C=C[C@@H](c3ccccc3)O[C@H]2CO/N=C(/C)CCC(=O)OC[C@@H]2O[C@H](C#Cc3ccccc3)C=C[C@@H]2Oc2ccc(C)cc2)cc1 | -5.99% [at 11.4 µM] | –

Row | SMILES | activity, negative = inhibition | AC50
43 | Brc1ccc(-c2csc(N3CCC(c4ccccc4)C3)n2)cc1 (stereo not drawn) | – | 2510 nM (active)
44 | N/C(=N\O)c1cn([C@@H]2O[C@@H](CO)[C@H](O)[C@@H]2O)c2ncnc(NO)c12 | -18.7% [at 2.29 µM] | –
45 | O=C(O)CSc1nc2ccccc2[nH]1 | -19.8% [at 11.4 µM] | –
46 | COc1cc(C(=O)OCC(=O)Nc2cc(C)on2)cc(OC)c1OC | -14.8% | –
47 | CCOc1ccc(NC(=O)N2CCC(C(N)=O)(N3CCCCC3)CC2)cc1 | -1.35% | –
48 | CC(C)(C)c1onc(OCP(=O)(O)O)c1C[C@@H](N)C(=O)O | – | inactive
49 | COC(=O)CSc1nnc(C)n1-c1cccc(OC)c1 | -13.4% | –
50 | COc1ccccc1CN1CC2(CCN(C(=O)c3cnccn3)CC2)C1 | – | inactive
51 | O=C(O)C1CCN(c2ncnc3ccc(-c4ccccc4C(F)(F)F)cc23)CC1 | -19.1% | –
52 | CC(=O)OC[C@@H]1O[C@H](C/C=N\O[C@@H](C)c2cn([C@H]3COC[C@H]3O)nn2)C=C[C@@H]1OC(C)=O | -4.99% [at 11.4 µM] | –
53 | Cn1c(=NC(=O)CCl)sc2ccccc21 | – | 2240 nM (active)
54 | O=S1(=O)C=C(N2CCOCC2)c2ccccc21 | – | 14100 nM (active)
55 | CC(C)Cc1ccc([C@H](C)C(=O)O)cc1 | – | inactive
56 | CC1=C(C#N)C(NC(=O)C2CCCCC2)(C(F)(F)F)C(=O)N1 (stereo not drawn) | -19.3% | –
57 | Brc1ccc(-c2nnc(-c3ccccc3)c(N3CCSCC3)n2)cc1 | – | 1260 nM (active)
58 | CC(=O)N1CCC2(CC1)CCN(c1ccccn1)CC2 | 1.45% | –
59 | Cc1cccc(CN(C)CCc2ccccn2)c1 | -8.65% | –
60 | CSC1(SC2=NCCN2)SC2(NCCN2)S1 | – | 398 nM (active)
61 | COc1cccc([C@H]2Oc3ccc(OC)cc3/C(=N\OC[C@@H](O)[C@@H]3O[C@@H]4OC(C)(C)O[C@@H]4[C@H]3O)[C@@H]2O)c1 | -8.99% [at 11.4 µM] | –
62 | CC(/C=C/c1ccccc1)=N/NC(=O)CNC(=O)c1ccc2c(c1)OCO2 | – | 2240 nM (active)
63 | Cc1cnc(CNc2nc(-c3cccnc3)nc3ccccc23)cn1 | – | 2510 nM (active)

From PubChem BioAssay AID1851 (National Center for Advancing Translational Sciences (NCATS), 2009)
